Compounds with a hit are over-represented: about 19% of the library has one in this group of screens.
HT1080NT lethal = kills 2HG-producing HT-1080-NT fibrosarcoma cells. HT-1080-NT fibrosarcoma viability, CellTiter-Glo ATP luminescence, 48 h. hit rate 1.6% among 360,000. Potency, µM (highest dose often 46.1 µM), usual class: cytotoxic;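 also: NT is the 2HG producing partner of a matched IDH1 knockdown line; nearly all actives have a fitted effect of over 55% in size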
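Toxicity toward the 2HG-producing NT line was scored as %Activity, normalised to DMSO and no-cell wells, from CellTiter-Glo luminescence after 48 hours' treatment.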
DT40 TDP1 no CPT = qHTS for Inhibitors of human tyrosyl-DNA phosphodiesterase 1 (TDP1): qHTS in cells in absence of CPT; DT40 Tdp1-/- hTDP1 cells, no CPT, ATP luminescence, 48 h; Potency, µM (doses to about 46.2 µM), usual class: inhibitors; hit rate 15% among 420,000; AID 686978, 2013; also: nearly all actives have a fitted effect of over 55% in size
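Chicken DT40 Tdp1-/- cells complemented with human TDP1, screened without camptothecin (DMSO vehicle only), 400 cells/well. Compounds pin-transferred, cells incubated at 37 °C for at least 48 hr. Growth read as ATP-dependent luminescence (CellTiter-Glo, 30 min at RT).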
DT40 TDP1 CPT = DT40-hTDP1 cell growth loss with CPT. hit rate 12% among 420,000. Potency, µM (highest dose often 46.2 µM), usual class: inhibitors. AID 686979. chicken DT40 Tdp1-/-;hTDP1 cells + 20 nM CPT, ATP luminescence, 48 h; also: nearly all actives have a fitted effect of over 55% in size
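Chicken DT40 Tdp1-/- cells stably complemented with human TDP1 were seeded at 400 cells/well in medium containing 20 nM camptothecin, exposed to pin-transferred compounds, and grown at 37 °C for at least 48 hr. Viability was read as ATP luminescence.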
IL-1B inflam inh = inhibitors of inflammasome signaling (IL-1 beta secretion); activity change, % at 57.5 µM; THP-1 LPS/ATP IL-1B secretion, AlphaLISA, 16 h; hits give low values; hit rate 4.7% among 360,000; in the data active = activity change below about -50%; inconclusive = mostly about -30% to -49%
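THP-1 cells pretreated 1 hr with compounds (up to 57.5 uM final), then stimulated with LPS (250 ng/mL final) plus ATP (1.25 mM final); secreted IL-1B measured by AlphaLISA after 16 hr, decreased signal indicating inhibition.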
uPA generation = blocks generation of uPA at the cell surface; cell surface uPA generation assay, qHTS; Potency, µM (doses to about 38.3 µM), most hits filed as inhibitors; hit rate 0.31% among 330,000; AID 540303; active = well fitted inhibition curve with a large enough effect; inconclusive = small, poorly fitted or top-dose-only effect; inactive = no such curve, though single readings can be large or run the other way; tested in mouse RAW 264.7 cells; also: nearly all actives have a fitted effect of over 55% in size
HT1080 IDH1KD tx = toxicity to HT-1080 IDH1 knockdown cells (counter line); HT-1080 IDH1 knockdown viability, ATP luminescence, 48 h; Potency, µM (highest dose often 46.1 µM), actives largely listed as cytotoxic; hit rate 2% among 360,000; AID 686971
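HT-1080-IDH1KD cells (IDH1 knocked down), 750/well in RPMI with 5% FBS, treated with compound 48 h at 37 degrees C. Viability by CellTiter-Glo luminescence, normalised to DMSO and no-cell wells; concentration-response curves classed.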
Numbers stand for hits. Unless noted, calls follow the shape of the dose curve; as a rule, active = well fitted curve in the direction sought with a large enough effect; inconclusive = small, poorly fitted or top-dose-only effect, or another doubt; inactive = no such curve, though single readings can be large; an effect the other way counts as inactive or inconclusive.

For COc1ccccc1NC(C)C(=O)c1c(C)[nH]c2ccccc12 (configuration not stated) the results were DT40 TDP1 no CPT inconclusive and DT40 TDP1 CPT inactive.
Screening CC(C)(C)NC(=O)CSc1nc2[nH]ncc2c(=O)[nH]1 returned HT1080NT lethal inactive, DT40 TDP1 no CPT inactive, DT40 TDP1 CPT inactive, IL-1B inflam inh inactive, uPA generation inactive and HT1080 IDH1KD tx inactive.
Screening Cn1c(=O)c2c(nc(SCCN3CCCCC3)n2Cc2ccccc2)n(C)c1=O returned HT1080NT lethal inactive, DT40 TDP1 no CPT inactive, DT40 TDP1 CPT inconclusive, IL-1B inflam inh inactive and HT1080 IDH1KD tx inactive.
`CCCn1c(SCC(=O)Nc2ccc(S(=O)(=O)N3CCOCC3)cc2)n[nH]c1=O` gave HT1080NT lethal inactive, DT40 TDP1 no CPT inactive, DT40 TDP1 CPT inactive, IL-1B inflam inh inactive and HT1080 IDH1KD tx inactive.
`N#Cc1sc(NCc2cccc(Cl)c2)nc1Cl` gave HT1080NT lethal 23.1µM, DT40 TDP1 no CPT inconclusive, DT40 TDP1 CPT inactive, IL-1B inflam inh inactive, uPA generation inactive and HT1080 IDH1KD tx inconclusive.
Cc1cccnc1C(NC(=O)C1CCN(CCOc2ccc(F)cc2)CC1)c1ccc(Cl)cc1 (configuration not stated) was read as HT1080NT lethal inconclusive, DT40 TDP1 no CPT 16.4µM, DT40 TDP1 CPT inconclusive, IL-1B inflam inh -69.3 and HT1080 IDH1KD tx 16.4µM.
For Cc1ccc(-n2ncc3c(NNC(=O)Cc4ccccc4)ncnc32)cc1 the results were HT1080NT lethal inactive, DT40 TDP1 no CPT inconclusive, DT40 TDP1 CPT inactive, IL-1B inflam inh inactive, uPA generation inactive and HT1080 IDH1KD tx inactive.
Cn1nc(CC(=O)NCc2ccc(C(F)(F)F)cc2)c2ccccc2c1=O was read as HT1080NT lethal inconclusive, DT40 TDP1 no CPT 10µM, DT40 TDP1 CPT 29µM, IL-1B inflam inh inactive, uPA generation inactive and HT1080 IDH1KD tx inconclusive.
`Cc1ccc2oc3c(c(=O)c2c1)C(c1ccc(O)cc1)N(CCCN(C)C)C3=O` (configuration not stated) gave DT40 TDP1 no CPT inactive and DT40 TDP1 CPT inactive.
`COC(=O)c1ccc(C(C(=O)NC2CCCCC2)N(Cc2ccccc2)C(=O)Cc2cccs2)cc1` (configuration not stated) gave HT1080NT lethal inactive, DT40 TDP1 no CPT 4.1µM, DT40 TDP1 CPT 3.3µM, IL-1B inflam inh inactive, uPA generation inactive and HT1080 IDH1KD tx inactive.
For CC(C)(C)C(=O)c1c(N)[nH]c(C(=O)c2ccccc2)c1-c1ccccc1Br the results were HT1080NT lethal inactive, DT40 TDP1 no CPT 16.4µM, DT40 TDP1 CPT 25.9µM, IL-1B inflam inh inactive and HT1080 IDH1KD tx inactive.
Screening CCN(CC)CCNC(=O)C(=O)Nc1c2c(nn1-c1ccc(F)cc1)CSC2 returned DT40 TDP1 no CPT inactive and DT40 TDP1 CPT inactive.
`Cc1c(C(=O)N2CCCC(C)(C(=O)NS(=O)(=O)C3CC3)C2)oc2ccccc12` (configuration not stated) gave HT1080NT lethal inactive, DT40 TDP1 no CPT 4.1µM, DT40 TDP1 CPT inconclusive, IL-1B inflam inh inactive and HT1080 IDH1KD tx inactive.
For COc1ccc(S(=O)(=O)N2CCC(C(=O)Nc3ccc(S(=O)(=O)N4CCCC4)cc3)CC2)cc1OC the results were HT1080NT lethal inactive, DT40 TDP1 no CPT 29µM, DT40 TDP1 CPT inconclusive, IL-1B inflam inh inactive, uPA generation inactive and HT1080 IDH1KD tx inactive.
Cc1ccc(C(=O)NCc2ccc(F)cc2)cc1NC(=O)c1nsc2ccccc12 was read as DT40 TDP1 no CPT 23µM and DT40 TDP1 CPT inconclusive.
For Cc1nnc(NC(=O)c2ccc(S(=O)(=O)N3CC(C)CC(C)C3)cc2)o1 (configuration not stated) the results were HT1080NT lethal inactive, DT40 TDP1 no CPT 16µM, DT40 TDP1 CPT inconclusive, IL-1B inflam inh inactive, uPA generation inactive and HT1080 IDH1KD tx inactive.
Screening CC(NC(=O)CCCc1ccccc1)c1ccncc1 (configuration not stated) returned HT1080NT lethal inactive, DT40 TDP1 no CPT inactive, DT40 TDP1 CPT inactive, IL-1B inflam inh inactive, uPA generation inactive and HT1080 IDH1KD tx inactive.

Assay outcomes deposited in PubChem by National Center for Advancing Translational Sciences (NCATS).
